PubChem BioAssay (Tox21)
Records with an inconclusive call do not appear. Active and inactive are the calls of the source. Unless noted, calls come from the whole dose curve; as a rule, active = well fitted curve in the direction sought with a large enough effect in the repeat runs; inconclusive = weak or mixed curves; inactive = no such curve, though single readings can be large; an effect the other way counts as inactive or inconclusive.

How the values were obtained:
[1] = qHTS assay for small molecule agonists of the p53 signaling pathway (AID 651631; calls by dose curve; note: nearly all actives have a fitted effect of over 15% in size)
In short: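 Readout was fluorescence from the LiveBLAzer FRET substrate, applied for 2 h at room temperature after 16 h compound exposure at 37 °C. Cells were the p53RE-bla HCT-116 line, with beta-lactamase driven by p53 response elements.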

[2] = qHTS assay for small molecules that induce genotoxicity in human embryonic kidney cells expressing luciferase-tagged ATAD5 (AID 651632); note: nearly all actives have a fitted effect of over 15% in size
In short: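 ATAD5-luc HEK293T, 2,000 cells/well; cpd or DMSO pin-transferred; 16 hr, 37C/5% CO2; Amplite 30 min RT; luminescence.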

[3] = qHTS assay for small molecule agonists of the p53 signaling pathway - cell viability (AID 651633; calls by dose curve; note: series mostly up to about 83 µM; nearly all actives have a fitted effect of over 30% in size)
In short: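 p53RE-bla cells, seeded at 4,000 per well and rested 5 h at 37 C/5% CO2, received compounds in DMSO for 16 h at 37 C. CellTiter-Glo was then added, and luminescence was read after 30 min at room temperature to gauge cytotoxicity.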

[4] = qHTS assay for small molecules that induce genotoxicity in human embryonic kidney cells expressing luciferase-tagged ATAD5 - cell viability (AID 651634; calls by dose curve; note: nearly all actives have a fitted effect of over 25% in size)
In short: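 Fluorescence from CellTiter-Fluor, reporting protease activity within live cells, served as the viability read-out. HEK293T cells carrying luciferase-tagged ATAD5 had been treated with compound for 15.5 hr at 37C.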

[5] = qHTS assay for small molecule disruptors of the mitochondrial membrane potential - cell viability (AID 720634; calls by dose curve;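 note: human HepG2 liver cancer cells; series mostly up to about 83 µM; nearly all actives have a fitted effect of over 20% in size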)
In short: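 Cells: HepG2, 2,000/well, attached overnight. Compound 1 hr, 37 C/5% CO2. +m-MPI dye, +CellTiter-Glo 30 min RT. Readout: luminescence (ATP).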

[6] = qHTS assay for small molecule disruptors of the mitochondrial membrane potential (AID 720635)
In short: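 HepG2 cells (2,000/well) attached overnight at 37C, then took compound for 1 hr at 37C, 5% CO2. Mito-MPS dye was added for 30 min; fluorescence was read at 490/535 nm (monomers) and 540/590 nm (aggregates).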

[7] = qHTS assay to test for compound auto fluorescence at 590 nm (red) in HepG2 cells (AID 720674)
In short: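 Compound auto-fluorescence is scored relative to Rose Bengal sodium, measured at 540/590 nm in live HepG2 cultures after 1 hr compound contact (37 C, 5% CO2).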

[8] = qHTS assay to test for compound auto fluorescence at 535 nm (green) in HepG2 cells (AID 720675)
[9] = qHTS assay to test for compound auto fluorescence at 460 nm (blue) in HEK293 cells (AID 720678)
In short: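 HEK293 cells (2,000/well, medium with 10% dialyzed FBS) attached 4-5 hr, then exposed to compound overnight at 37C, 5% CO2. Blue fluorescence read at 405/460 nm, with triamterene as reference fluorophore.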

[10] = qHTS assay to test for compound auto fluorescence at 590 nm (red) in HEK293 cells (AID 720679)
In short: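 HEK293 cells (2,000/well, 10% dialyzed FBS) attached 4-5 hr, then dosed with compound or DMSO and incubated overnight at 37C, 5% CO2. Red fluorescence read at 540/590 nm, Rose Bengal sodium as reference fluorophore.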

[11] = qHTS assay to test for compound auto fluorescence at 535 nm (green) in HEK293 cells (AID 720680)
[12] = qHTS assay to test for compound auto fluorescence at 460 nm (blue) in HEK293 cell free culture (AID 720681)
In short: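 Test compounds were pinned into cell-free culture medium (DMEM with 10% FBS) and fluorescence was read directly at Ex/Em 405/460 nm. Signals were expressed as fluorescence equivalents of triamterene, with DMSO vehicle as control.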

[13] = qHTS assay to test for compound auto fluorescence at 535 nm (green) in HEK293 cell free culture (AID 720682)
In short: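 Compounds were pin-transferred into cell-free DMEM with 10% FBS, and green fluorescence was read at excitation 485 nm and emission 535 nm. Intensities were expressed as fluorescein-equivalent values.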

[14] = qHTS assay to test for compound auto fluorescence at 590 nm (red) in HEK293 cell free culture (AID 720683)
In short: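 Tox21 10K library compounds were pinned into cell-free DMEM with 10% FBS and fluorescence was read at excitation 540 nm. Activity is expressed as Rose Bengal sodium equivalency.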

[15] = qHTS assay to test for compound auto fluorescence at 590 nm (red) in HepG2 cell free culture (AID 720684)
In short: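 Measured in medium alone (MEM containing 10% FBS) following pintool addition of compound; emission at 590 nm with 540 nm excitation, referenced to Rose Bengal sodium.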

[16] = qHTS assay to test for compound auto fluorescence at 460 nm (blue) in HepG2 cell free culture (AID 720685)
In short: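 Compound (23 nL) or DMSO pinned into cell-free MEM with 10% FBS; blue fluorescence read at 405/460 nm excitation/emission, expressed as auto-fluorescence equivalency to triamterene.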

[17] = qHTS assay to test for compound auto fluorescence at 535 nm (green) in HepG2 cell free culture (AID 720686)
[18] = qHTS assay to test for compound auto fluorescence at 460 nm (blue) in HepG2 cells (AID 720687)
In short: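 Cells (2,000/well in MEM with 10% FBS) attached overnight at 37 C, then were exposed to compound or DMSO for 1 hr at 37 C, 5% CO2. Fluorescence read at Ex/Em 405/460 nm, expressed as triamterene-equivalent signal.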

[19] = target: Glucocorticoid receptor (Homo sapiens) (UniProt P04150); assay: qHTS assay to identify small molecule agonists of the glucocorticoid receptor (GR) signaling pathway (AID 720691; active = well fitted activation curve with a large enough effect in the signal ratio in the repeat runs, not every such curve was filed as active; the % refers to the signal ratio)
In short: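 Fluorescence intensity from LiveBLAzer B/G FRET substrate (2 h, room temperature) reports beta-lactamase expression driven by the glucocorticoid response element in GR-bla HeLa cells after 18 h compound exposure at 37 C.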

[20] = target: Glucocorticoid receptor (Homo sapiens) (UniProt P04150); assay: qHTS assay to identify small molecule antagonists of the glucocorticoid receptor (GR) signaling pathway (AID 720692; active = well fitted inhibition curve with a large enough effect in the signal ratio in the repeat runs, not every such curve was filed as active; the % refers to the signal ratio)
In short: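 HeLa GR-bla cells; cmpd + dex 5 nM final, 18 h 37 C; LiveBLAzer B/G FRET substrate 2 h RT; fluorescence intensity read. Antagonist mode, qHTS.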
% is set by controls: 0 for no effect and ±100 for the full control effect.

Sequence of Glucocorticoid receptor (Homo sapiens) (P04150 whole entry, looked up): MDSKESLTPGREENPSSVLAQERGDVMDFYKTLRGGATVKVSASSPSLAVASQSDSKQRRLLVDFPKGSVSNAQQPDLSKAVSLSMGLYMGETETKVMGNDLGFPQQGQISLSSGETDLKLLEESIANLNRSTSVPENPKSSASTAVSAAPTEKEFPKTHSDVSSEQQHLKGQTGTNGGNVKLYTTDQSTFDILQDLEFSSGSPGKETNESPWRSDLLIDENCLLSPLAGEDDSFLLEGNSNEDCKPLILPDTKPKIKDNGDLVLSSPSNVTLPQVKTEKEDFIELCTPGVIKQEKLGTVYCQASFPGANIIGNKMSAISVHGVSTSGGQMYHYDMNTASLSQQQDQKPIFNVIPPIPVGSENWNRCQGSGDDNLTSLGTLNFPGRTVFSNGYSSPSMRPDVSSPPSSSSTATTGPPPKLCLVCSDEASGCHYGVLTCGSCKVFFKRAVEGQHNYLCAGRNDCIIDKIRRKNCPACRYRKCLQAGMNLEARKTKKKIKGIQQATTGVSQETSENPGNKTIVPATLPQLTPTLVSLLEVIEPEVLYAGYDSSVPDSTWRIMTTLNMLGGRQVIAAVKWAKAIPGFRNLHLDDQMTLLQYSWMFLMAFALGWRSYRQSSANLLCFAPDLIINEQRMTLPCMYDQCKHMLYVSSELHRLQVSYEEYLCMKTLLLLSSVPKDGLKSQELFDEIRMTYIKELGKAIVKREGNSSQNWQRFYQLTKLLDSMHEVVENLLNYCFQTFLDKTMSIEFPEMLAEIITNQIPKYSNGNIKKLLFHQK

Cc1nc(-c2ccc(Cl)cc2)oc1COC(C)(C)C(=O)O
inactive: Potency [1] | Potency [2] | Potency [3] | Potency [4] | Potency [5] | Potency [6] | Potency [7] | Potency [8] | Potency [9] | Potency [10] | Potency [11] | Potency [12] | Potency [13] | Potency [14] | Potency [15] | Potency [16] | Potency [17] | Potency [18] | Potency [19] | Potency [20]

O[C@@H]([C@H](O)[C@H](O)CBr)[C@H](O)CBr
inactive: Potency [1] | Potency [2] | Potency [3] | Potency [4] | Potency [5] | Potency [6] | Potency [7] | Potency [9] | Potency [10] | Potency [11] | Potency [13] | Potency [14] | Potency [15] | Potency [16] | Potency [17] | Potency [18]

CC(C)(C)CC(C)(C)c1ccc(Nc2ccc(C(C)(C)CC(C)(C)C)cc2)cc1
inactive: activation [1] -6.72% [at 8.3 µM] | activation [2] 2.9% [at 8.08 µM] | activity change, negative = cytotoxicity [3] -13.1% [at 8.08 µM] | activity, negative = cytotoxicity [4] 13.9% [at 8.08 µM] | activity change, negative = cytotoxicity [5] 4.18% [at 8.08 µM] | ratio activity, negative = MMP loss [6] 34.3% [at 8.08 µM] | fluorescence, relative to Rose Bengal [7] 0.212% [at 3.72 µM] | fluorescence, % of fluorescein control [8] 0.0549% [at 3.72 µM] | fluorescence, % of triamterene [9] -0.186% [at 3.72 µM] | fluorescence, % of fluorescent control [10] -0.94% [at 3.72 µM] | fluorescence, % of fluorescein [11] -0.0015% [at 3.72 µM] | activity change [13] 0.0494% [at 3.72 µM, hits give high values] | fluorescence, % of fluorescent control [14] 0.0404% [at 3.72 µM] | fluorescence, % of Rose Bengal [15] 0.189% [at 3.72 µM] | fluorescence, % of fluorescent control [16] 0.0515% [at 3.72 µM] | fluorescence, % of fluorescein control [17] 0.0526% [at 3.72 µM] | fluorescence, % of fluorescent control [18] 0.0384% [at 3.72 µM] | activation [19] -1.13% [at 6.9 µM] | activity change, negative = inhibition [20] -25.8% [at 7.04 µM]

CC(C)OC(=O)C(O)(CC(=O)O)CC(=O)O
inactive: Potency [1] | Potency [2] | Potency [3] | Potency [4] | Potency [5] | Potency [6] | Potency [7] | Potency [8] | Potency [10] | Potency [11] | Potency [12] | Potency [13] | Potency [15] | Potency [16] | Potency [17] | Potency [18]

CC(=O)Oc1cc2c(s1)CCN(C(C(=O)C1CC1)c1ccccc1F)C2 (stereo not given)
inactive: Potency [1] | Potency [2] | Potency [3] | Potency [4] | Potency [5] | Potency [6] | Potency [7] | Potency [8] | Potency [9] | Potency [10] | Potency [11] | Potency [13] | Potency [15] | Potency [16] | Potency [17] | Potency [19]

C=CCn1c(=O)n(CC=C)c(=O)n(CC=C)c1=O
inactive: Potency [1] | Potency [2] | Potency [3] | Potency [4] | Potency [5] | Potency [6] | Potency [7] | Potency [9] | Potency [10] | Potency [11] | Potency [12] | Potency [13] | Potency [15] | Potency [16] | Potency [17] | Potency [19]

CCC(CC)C(C)CCOC(C)=O (stereo not given)
inactive: Potency [1] | Potency [2] | Potency [3] | Potency [4] | Potency [5] | Potency [7] | Potency [8] | Potency [9] | Potency [10] | Potency [11] | Potency [12] | Potency [13] | Potency [14] | Potency [15] | Potency [16] | Potency [17] | Potency [18]
